Measured values reported in PubChem BioAssay AID2188 (Vanderbilt High Throughput Screening Facility, 2009).
Results with a measured potency or affinity are listed apart.

Target: Metabotropic glutamate receptor 2 (Rattus norvegicus) (UniProt P31421)
Assay: rat mGluR2 glutamate potency shift by compounds, selectivity assay for mGluR4 modulator project, cell-based (AID 2188)
Settings: mGluR2 cells, thallium flux, glutamate CRC + 10 uM compound; glutamate EC50 fold-shift by compound; at 10 µM; stronger effect = higher value

Metabotropic glutamate receptor 2 (Rattus norvegicus), sequence (P31421 whole entry, looked up): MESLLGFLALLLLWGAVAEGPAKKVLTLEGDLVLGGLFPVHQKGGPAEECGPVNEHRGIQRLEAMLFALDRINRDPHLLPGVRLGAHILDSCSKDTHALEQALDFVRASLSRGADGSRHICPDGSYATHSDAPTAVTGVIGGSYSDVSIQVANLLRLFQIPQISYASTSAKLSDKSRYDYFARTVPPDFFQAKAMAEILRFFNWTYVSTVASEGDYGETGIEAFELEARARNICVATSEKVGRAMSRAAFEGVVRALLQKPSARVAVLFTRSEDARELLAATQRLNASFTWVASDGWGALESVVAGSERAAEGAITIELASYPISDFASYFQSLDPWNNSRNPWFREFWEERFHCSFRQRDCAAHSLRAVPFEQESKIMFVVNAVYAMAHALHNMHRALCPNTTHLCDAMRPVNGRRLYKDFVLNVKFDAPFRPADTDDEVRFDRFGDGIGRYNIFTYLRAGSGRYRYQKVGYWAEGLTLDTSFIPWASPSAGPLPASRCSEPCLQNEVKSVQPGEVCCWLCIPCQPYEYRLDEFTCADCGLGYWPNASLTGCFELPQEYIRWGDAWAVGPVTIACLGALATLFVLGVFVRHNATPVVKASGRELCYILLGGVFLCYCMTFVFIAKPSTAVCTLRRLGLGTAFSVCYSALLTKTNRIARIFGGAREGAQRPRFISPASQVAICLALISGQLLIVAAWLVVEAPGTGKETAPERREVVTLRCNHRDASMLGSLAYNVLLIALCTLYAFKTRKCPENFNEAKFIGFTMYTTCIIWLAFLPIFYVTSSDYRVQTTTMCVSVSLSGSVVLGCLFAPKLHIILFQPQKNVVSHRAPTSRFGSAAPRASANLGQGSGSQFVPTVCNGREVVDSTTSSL

| Compound | fold shift |
| --- | --- |
| O=C(Nc1ccc(N2C(=O)C3[C@H]4C=C[C@H](C4)[C@H]3C2=O)c(Cl)c1)c1ccccn1 (some centres not stated) | 1.05 |
| O=C(Nc1cccc(Cl)c1)c1ccccn1 | 1.87 |
